Data on 12 compounds can be found in PubChem BioAssay (NCATS).

Structures are written as SMILES. Inconclusive results are not listed. Calls of active or inactive are those of the source. Unless noted, calls come from the whole dose curve; as a rule, active = well fitted curve in the direction sought with a large enough effect; inconclusive = small, poorly fitted or top-dose-only effect, or another doubt; inactive = no such curve, though single readings can be large; an effect the other way counts as inactive or inconclusive.

In test [1] the target is Cytochrome P450 2D6 (Homo sapiens) (UniProt P10635). Put plainly: Cytochrome P450 family 2 subfamily D member 6 (CYP2D6) small molecule antagonists: luciferase biochemical (cell-free) qHTS assay (AID 1645840; active = well fitted curve in the direction sought with a large enough effect in the repeat runs; an effect the other way counts as inactive or inconclusive; note: potency is the fitted concentration of half-maximal effect; nearly all actives have a fitted effect of over 55% in size). The essentials: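 P450-Glo CYP2D6 system: proluciferin substrate converted by enzyme to luciferin, read by luminescence proportional to activity. Enzyme-substrate mix with compound 10 min at room temperature, then NADPH regeneration 1 h before detection reagent.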
In general terms: Quantitative high-throughput screening tests each substance at several concentrations.

In test [2] the target is Cytochrome P450 2C9 (Homo sapiens) (UniProt P11712). Put plainly: Cytochrome P450 family 2 subfamily C member 9 (CYP2C9) small molecule antagonists: luciferase biochemical (cell-free) qHTS assay (AID 1645842; active = well fitted curve in the direction sought with a large enough effect in the repeat runs; an effect the other way counts as inactive or inconclusive; note: potency is the fitted concentration of half-maximal effect; nearly all actives have a fitted effect of over 55% in size). The procedure, abridged:
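P450-Glo CYP2C9 system: proluciferin substrate with enzyme in mix containing 0.4% BSA, 10 min at room temperature, then NADPH regeneration solution added and incubated 1 h at 37C. Detection reagent stopped reaction; luminescence read after 20 min as RLU.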

In another test the test system is CASKI. Put plainly: Primary qHTS to identify gynecologic anti-cancer compounds using libraries of approved drugs and bioactive compounds (AID 1345084). Note: nearly all actives have a fitted effect of over 55% in size. Note: potency is the fitted concentration of half-maximal effect. The note with it: Gynecologic cancer cell panel viability, ATPlite luminescence, 48 h; series mostly up to 57.5 µM. The essentials: (§1)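 Cytotoxicity screen measuring ATP content by luciferase luminescence. Each compound is applied at five concentrations for 48 h at 37 C with 5% CO2.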

The next test relates to Es-2. The test is described as above. The note with it: Gynecologic cancer cell panel viability, ATPlite luminescence, 48 h; series mostly up to 57.5 µM. The procedure, abridged: as §1
In general terms: ATP-based viability assays read luminescence as a measure of living cells.

Another test relates to Tov-21-G. The description is as above. The note with it: Gynecologic cancer cell panel viability, ATPlite luminescence, 48 h; series mostly up to 57.5 µM. The essentials: as §1
In a further test the test system is PA-1. The test is described as above. The conditions noted are these: Gynecologic cancer cell panel viability, ATPlite luminescence, 48 h; series mostly up to 57.5 µM. The essentials: as §1
Test [3] in a line: Primary fluorescence-based thiol-reactive (MSTI) qHTS assay for identification of artifact compounds. (AID 1845221).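 Note: thiol-reactive compounds lower the probe fluorescence signal; nearly all actives have a fitted effect of over 65% in size.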 The essentials: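 Curve-fitted percent inhibition (4-parameter Hill) derived from fluorescence, Ex 525/Em 598 nm, scaled with Acetyl-MSTI and MSTI; 1 h incubation at room temperature.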
The test system of another test is C33A. Put plainly: Primary qHTS to identify gynecologic anti-cancer compounds using libraries of approved drugs and bioactive compounds (AID 1345084). Note: nearly all actives have a fitted effect of over 55% in size. Note: potency is the fitted concentration of half-maximal effect. The note with it: Gynecologic cancer cell panel viability, ATPlite luminescence, 48 h; series mostly up to 57.5 µM. The essentials: as §1
The target of test [4] is Catechol O-methyltransferase (Homo sapiens) (UniProt P21964). As to the kind of experiment: Confirmatory Screen for Target Class Profiling of Small Molecule Inhibitors of Methyltransferases (AID 1745852; calls by dose curve; note: potency is the fitted concentration of half-maximal effect; for activity change, negative = inhibition: % is set by controls: 0 for no effect and ±100 for the full control effect). The conditions noted are these: MTase-Glo luminescence, SAH detection, recombinant enzyme; measured here: COMT max response; stronger effect = lower value.
Test [5] concerns the target Guanidinoacetate N-methyltransferase (Homo sapiens) (UniProt Q14353). The test is described as above. The note with it: activity change, negative = inhibition: at 57.3 µM (top of the series) unless noted.
The target in test [6] is Nicotinamide N-methyltransferase (Homo sapiens) (UniProt P40261). The test is described as above. The note with it: MTase-Glo luminescence, SAH detection, recombinant enzyme; measured here: NNMT max response; stronger effect = lower value.
Test [7] concerns the target Phenylethanolamine N-methyltransferase (Homo sapiens) (UniProt P11086). The test is described as above. The note with it: MTase-Glo luminescence, SAH detection, recombinant enzyme; measured here: PNMT max response; stronger effect = lower value.
For another test, the system named is SKOV3. Put plainly: Primary qHTS to identify gynecologic anti-cancer compounds using libraries of approved drugs and bioactive compounds (AID 1345084). Note: nearly all actives have a fitted effect of over 55% in size. Note: potency is the fitted concentration of half-maximal effect. The conditions noted are these: Gynecologic cancer cell panel viability, ATPlite luminescence, 48 h; series mostly up to 57.5 µM. The essentials: as §1
In another test the test system is CAOV3. Described as above. The conditions noted are these: Gynecologic cancer cell panel viability, ATPlite luminescence, 48 h; series mostly up to 57.5 µM. The procedure, abridged: as §1

Sequence of Cytochrome P450 2D6 (Homo sapiens) (P10635 whole entry, looked up): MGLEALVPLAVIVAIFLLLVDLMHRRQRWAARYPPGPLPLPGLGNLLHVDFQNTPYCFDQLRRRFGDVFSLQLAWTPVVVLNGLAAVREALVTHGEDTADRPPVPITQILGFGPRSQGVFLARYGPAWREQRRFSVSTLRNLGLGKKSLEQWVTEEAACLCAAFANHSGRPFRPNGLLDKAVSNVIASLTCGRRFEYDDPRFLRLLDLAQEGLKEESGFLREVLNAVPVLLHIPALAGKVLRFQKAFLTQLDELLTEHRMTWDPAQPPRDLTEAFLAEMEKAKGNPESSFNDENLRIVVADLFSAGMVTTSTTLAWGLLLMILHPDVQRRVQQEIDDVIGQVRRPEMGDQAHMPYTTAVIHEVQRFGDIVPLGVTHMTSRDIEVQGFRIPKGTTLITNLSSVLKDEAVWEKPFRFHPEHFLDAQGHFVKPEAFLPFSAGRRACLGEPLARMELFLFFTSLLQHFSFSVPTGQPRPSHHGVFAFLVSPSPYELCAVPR
Sequence of Cytochrome P450 2C9 (Homo sapiens) (P11712 whole entry, looked up): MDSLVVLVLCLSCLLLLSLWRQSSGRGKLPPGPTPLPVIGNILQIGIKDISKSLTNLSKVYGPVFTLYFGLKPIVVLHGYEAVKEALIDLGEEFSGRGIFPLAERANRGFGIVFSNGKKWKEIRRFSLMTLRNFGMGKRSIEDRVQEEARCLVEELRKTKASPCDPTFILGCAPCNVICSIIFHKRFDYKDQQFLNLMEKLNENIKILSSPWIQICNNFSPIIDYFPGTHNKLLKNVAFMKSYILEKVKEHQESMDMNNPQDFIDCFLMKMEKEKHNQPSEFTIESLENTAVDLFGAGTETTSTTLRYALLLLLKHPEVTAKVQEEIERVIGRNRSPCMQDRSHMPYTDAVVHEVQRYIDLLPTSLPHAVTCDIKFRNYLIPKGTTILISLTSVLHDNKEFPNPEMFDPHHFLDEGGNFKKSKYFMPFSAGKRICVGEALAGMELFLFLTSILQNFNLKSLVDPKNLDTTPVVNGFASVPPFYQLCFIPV
Sequence of Phenylethanolamine N-methyltransferase (Homo sapiens) (P11086 whole entry, looked up): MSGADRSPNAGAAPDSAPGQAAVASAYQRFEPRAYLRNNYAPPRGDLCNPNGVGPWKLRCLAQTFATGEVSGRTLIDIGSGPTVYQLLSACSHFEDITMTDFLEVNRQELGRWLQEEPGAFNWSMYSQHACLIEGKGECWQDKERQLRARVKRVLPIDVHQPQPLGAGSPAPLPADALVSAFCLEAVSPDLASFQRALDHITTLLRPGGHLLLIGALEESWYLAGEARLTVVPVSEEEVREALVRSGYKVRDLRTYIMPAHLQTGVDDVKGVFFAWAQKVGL
Sequence of Catechol O-methyltransferase (Homo sapiens) (P21964 whole entry, looked up): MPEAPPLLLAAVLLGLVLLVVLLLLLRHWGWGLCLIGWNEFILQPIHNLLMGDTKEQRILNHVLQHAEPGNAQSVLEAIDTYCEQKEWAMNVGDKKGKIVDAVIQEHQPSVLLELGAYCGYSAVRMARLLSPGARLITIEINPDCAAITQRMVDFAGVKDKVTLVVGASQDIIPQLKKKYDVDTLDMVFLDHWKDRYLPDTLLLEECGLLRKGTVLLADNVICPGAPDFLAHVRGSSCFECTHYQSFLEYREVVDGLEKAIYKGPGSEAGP
Sequence of Nicotinamide N-methyltransferase (Homo sapiens) (P40261 whole entry, looked up): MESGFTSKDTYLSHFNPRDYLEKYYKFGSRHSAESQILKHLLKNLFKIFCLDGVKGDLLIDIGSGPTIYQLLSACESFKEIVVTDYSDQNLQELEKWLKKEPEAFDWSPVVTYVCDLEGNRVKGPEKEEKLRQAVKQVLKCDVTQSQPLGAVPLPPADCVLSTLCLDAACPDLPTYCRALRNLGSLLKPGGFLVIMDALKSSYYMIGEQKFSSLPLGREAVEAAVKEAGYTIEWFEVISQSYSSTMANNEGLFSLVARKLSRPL

`O=C(Nc1ncc(SCCN2CCCC2)s1)C1(c2ccc(S(=O)(=O)C3CC3)cc2)CC1C1CCCCC1` (stereo not given): the Potency in [1] is 21.3 µM (active); in test [2] it was 19 µM (active). The Potency entry in the test with CASKI, with Es-2 and with Tov-21-G was “inactive” in each case.
As to `N#Cc1cccc(C#N)c1-c1nc2c3ccccc3c3cc(Cl)ccc3c2[nH]1`, the Potency result with CASKI, in the test with Es-2, in the test with PA-1 and in the test with Tov-21-G was “inactive” each time.
As to `COc1ccccc1-c1c[nH]c2ncc(-c3cncc(C(=O)N(C)C)c3)cc12`, the Potency in test [2] was 3.38 µM (active); with PA-1, 31.6 µM (active). Also, the Potency entry (in test [3]; in the test on C33A; in the test on CASKI; in the test on Es-2) was “inactive” each time.
Take `OC(CNCCc1c[nH]c2ccccc12)Cn1c2ccccc2c2ccccc21` (stereo not given): the Potency in [1] was 0.268 µM (active); in test [2], 0.952 µM (active). In addition, the Potency result (in test [3]; with Es-2; with PA-1; with Tov-21-G) was “inactive” each time.
Turning to `COc1ccc2c3ccnc4ccc(=O)n(c2c1)c43`, the Potency result in the test with C33A was “inactive”. Besides, the Potency in the test on PA-1 was 25.1 µM (active).
For `FC(F)(F)c1ccc(CNc2ccc(Cc3c[nH]c4ncccc34)cn2)cc1`, the Potency in test [1] was 0.19 µM (active); in [2], 1.2 µM (active). The Potency result in the test on Es-2 and in the test with Tov-21-G was “inactive” in each case.
As to `COc1cc2nc(N3CCN(C)CC3)nc(NC3CCN(Cc4ccccc4)CC3)c2cc1OC`, the figures for the activity in test [4], in [6] and in test [7] were -1.25%, -9.04% and 0.903%, respectively. In addition, the activity change, negative = inhibition in test [5] came to 9.72%. Further, the Potency entry (in test [3]; in the test with C33A) was “inactive” in each case.
With `CC1=CC(=O)[C@@]2(C(C)C)C[C@@H]12`, the activity was -4.64% in test [4], -30.7% in test [6] and -13.4% in test [7]. For the same compound, in [5], the Potency was 48.2 µM (active). Moreover, the Potency entry with C33A, with CASKI, in the test with Es-2, in the test with SKOV3 and in the test on Tov-21-G was “inactive” each time.
In the case of `COc1ccc(-c2cc(C(O)C3CCCCN3)c3ccccc3n2)cc1` (stereo not given), the Potency in test [2] is 10.7 µM (active); in the test on SKOV3, 28.2 µM (active). Moreover, in test [3], the Potency result is “inactive”.
With `CC(=O)Nc1nc2c(Oc3cc(-c4ccc(C(F)(F)F)cc4)ncn3)cccc2s1`, the Potency in [2] was 10.7 µM (active); with Tov-21-G, 22.4 µM (active). Also, the Potency entry (in test [3]; with C33A) was “inactive” throughout.
For the compound `CCOP(=O)(Cc1ccc(C(=O)Nc2ccc(Br)cc2C#N)cc1)OCC`, the Potency result (in [3]; in the test on CAOV3; in the test on CASKI; with Es-2; in the test with PA-1; in the test on Tov-21-G) was “inactive” each time.
On to `CC[C@]1(O)C[C@H]2CN(CCC3C(=Nc4ccccc43)[C@@](C(=O)OC)(c3cc4c(cc3OC)N(C)[C@H]3[C@@](O)(C(N)=O)[C@H](O)[C@]5(CC)C=CCN6CC[C@]43[C@@H]65)C2)C1` (stereo not given in full), for which the Potency entry in the test on CAOV3 was “inactive”. Further, the Potency in the test with CASKI was 0.199 µM (active); in the test with Es-2, 0.794 µM (active); in the test on PA-1, 0.1 µM (active); in the test on Tov-21-G, 0.316 µM (active).
